The list is not random: actives were taken first. Their share in the collection is about 12%.
Pf growth 96h = P. falciparum growth inhibition at 96 hours | AID 504834 | 6.9% of 320,000 active | Potency, µM (top dose mostly 28.7 µM), usual class: inhibitors | P. falciparum luciferase reporter growth, 96 h
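Parasite growth measured via integrated firefly luciferase reporter in P. falciparum. Infected erythrocytes at 2% hematocrit, 0.05% parasitemia final were treated 96 hours at 37 C under 5% CO2, and luminescence was read.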
Sm TGR block = blocks Schistosoma mansoni thioredoxin glutathione reductase | Q962Y6 | purified TGR, DTNB reduction, TNB absorbance 405 nm | Potency, µM (top dose mostly 114 µM), actives largely listed as inhibitors | 3% of 360,000 active; also: nearly all actives have a fitted effect of over 60% in size
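TGR 20 nM + NADPH 100 uM (dispensed conc.), cpd preinc 15 min RT; start with NADPH (500 uM addition) then DTNB (15 mM addition). Kinetic TNB absorbance, 405 nm filter. Four-parameter Hill fit across titration.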
AmpC no deterg = inhibitors of E. coli AmpC beta-lactamase without detergent; P00811; AmpC nitrocefin hydrolysis, absorbance 480 nm, 0.0001% Triton; Potency, µM (highest dose often 57.1 µM), actives largely listed as inhibitors; 0.52% of 330,000 active; AID 485341; also: nearly all actives have a fitted effect of over 20% in size
Target sequence (P00811 whole entry, looked up): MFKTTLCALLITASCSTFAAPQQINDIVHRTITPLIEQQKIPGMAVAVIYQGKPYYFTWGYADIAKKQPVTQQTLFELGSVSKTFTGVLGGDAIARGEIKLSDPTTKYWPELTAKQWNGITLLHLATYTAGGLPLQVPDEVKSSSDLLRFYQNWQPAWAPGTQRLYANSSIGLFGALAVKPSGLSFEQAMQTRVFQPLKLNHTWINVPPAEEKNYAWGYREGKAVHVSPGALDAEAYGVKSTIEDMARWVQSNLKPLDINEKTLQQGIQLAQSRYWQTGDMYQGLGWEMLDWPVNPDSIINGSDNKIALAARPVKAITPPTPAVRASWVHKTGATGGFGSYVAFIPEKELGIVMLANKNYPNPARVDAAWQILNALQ
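AmpC (5.3 nM in the dispensed reagent) in 20 mM phosphate pH 7.0 with 0.01% (detergent screen) or 0.0001% Triton X-100 was preincubated with compounds for 15 min at room temperature. Nitrocefin was then added from an 800 uM solution, and hydrolysis was followed at 480 nm.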
SARS PLP yeast = blocks SARS-CoV papain-like protease in a yeast assay | S. cerevisiae expressing SARS-CoV PLpro, growth rescue | Potency, µM (series often up to 32.9 µM), actives largely listed as activators | 0.19% of 330,000 active; calls by dose curve; also: nearly all actives have a fitted effect of over 55% in size
AmpC inh detg = AmpC beta-lactamase inhibition with detergent present; P00811; AmpC hydrolysis of nitrocefin, absorbance 480 nm, 0.01% Triton; Potency, µM (top dose mostly 114 µM), hits mostly inhibitors; 0.041% of 370,000 active; AID 485294; also: nearly all actives have a fitted effect of over 25% in size
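AmpC (5.3 nM in the dispensed reagent) in 20 mM phosphate pH 7.0 with 0.01% (detergent screen) or 0.0001% Triton X-100 was preincubated with compounds for 15 min at room temperature. Nitrocefin was then added from an 800 uM solution, and hydrolysis was followed at 480 nm.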
Pf growth 48h = P. falciparum growth inhibition at 48 hours (one generation) | P. falciparum luciferase growth in erythrocytes, 48 h | 5.9% of 310,000 active | Potency, µM (highest dose often 28.7 µM), most hits filed as inhibitors
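Cell-based growth assay: transgenic P. falciparum expressing firefly luciferase, cultured in red cells within RPMI 1640 containing 0.5% w/v Albumax, 24 mM bicarbonate and gentamycin. A drop in luciferase activity indicates inhibition.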
A number is an active result; i = inactive; ? = inconclusive; nt = not tested or not shown; [ ] = remark or other dose. Unless noted, calls follow the shape of the dose curve; as a rule, active = well fitted curve in the direction sought with a large enough effect; inconclusive = small, poorly fitted or top-dose-only effect, or another doubt; inactive = no such curve, though single readings can be large; an effect the other way counts as inactive or inconclusive.

SMILES	Pf growth 96h	Sm TGR block	AmpC no deterg	SARS PLP yeast	AmpC inh detg	Pf growth 48h
CCOc1ccc(N2CC(C(=O)Nc3ccc(F)cc3F)CC2=O)cc1 (centres undefined)	9.28µM	i	i	i	i	i
Cc1[nH]n(-c2nc(-c3ccc(Cl)cc3)cs2)c(=O)c1N=Nc1ccc(O)cc1	6.6µM	i	i	i	i	?
COc1cccc(C(c2c(O)nc(SC)n(C)c2=O)c2c(O)nc(SC)n(C)c2=O)c1	i	7.08µM	i	i	i	?
O=C(Nc1ccc2oc(=O)ccc2c1)c1ccc(-c2cccc(Cl)c2)o1	?	22.4µM	i	i	?	10.4µM
O=C(NCC1CCCCC1)c1ccc(Cl)c(S(=O)(=O)N2CCOCC2)c1	?	i	i	i	i	?
Cc1cc(C(=O)CSc2nnc(-c3ccc(Cl)cc3)n2C)c(C)n1CC1CCCO1 (centres undefined)	i	i	i	i	i	?
O=C(CSc1nccc(=O)[nH]1)N1N=C2/C(=C/c3ccco3)CCCC2C1c1ccco1 (centres undefined)	i	22.4µM	i	i	i	i
COc1ccc(N2CCN(C(=O)c3ccc(C)c(NC(=O)C4=C(C)OCCS4)c3)CC2)cc1	?	i	i	i	i	?
O=C(CCOc1ccccc1)Nc1ccccc1	12µM	i	i	i	i	i
CC1CCN(CC(=O)Nc2ccccc2C#N)CC1	nt	i	i	i	i	i
COc1cc(NC(=O)CSc2nnnn2Cc2ccccc2)cc(OC)c1	i	i	i	i	i	i
COC(=O)C1=COC(C)C2CN3CCc4c([nH]c5cc(OC)c(OC)cc45)C3CC12 (centres undefined)	0.83µM	20µM	i	i	i	?
Cc1ccc2cc(CN(CCN3CCCC3)C(=O)Nc3ccc(F)cc3)c(=O)[nH]c2c1C	i	i	i	i	i	13.1µM
COC(=O)CN1C(=O)[C@H]2[C@@H](c3ccc(C)o3)N3C(=O)CN(Cc4ccccc4)C(=O)[C@@]3(C)[C@H]2C1=O	i	22.4µM	i	i	i	i
O=C(CSc1cccc[n+]1[O-])c1cc2ccccc2o1	4.1µM	i[11.4 µM]	i	i	i	nt
CCc1nn(CC(=O)N(C)C2CCCCC2)c(=O)c2cc3cc(C)ccc3n12	i	i	i	i	i	i
COc1ccc(/C=N/NC(=O)c2nn(-c3ccc(C)c(C)c3)c(=O)c3ccccc23)cc1	?	i	?	i	i	13µM
COc1ccccc1N1CCN(C(=O)c2cc3c(=O)n(C)c4ccccc4c3n2C)CC1	7.4µM	i	i	i	i	nt
COc1cccc(C2c3[nH]c4ccccc4c3C[C@H]3C(=O)N(C4CC4)CC(=O)N23)c1 (some centres undefined)	1.9µM	i	i	i	i	3.3µM
COc1ccc(-n2c(C)cc(C)c(C(C)=O)c2=S)cc1	12µM	i	i	i	i	15µM
CC(=O)Nc1ccc(/C=N/NC(=S)NC(C)C)cc1	i	i	i	i	i	?
COc1ccc2c(c1)CC(C(=O)NCCc1ccc(S(N)(=O)=O)cc1)CO2 (centres undefined)	nt	i	nt	nt	i	nt
N#CC1=C(SCc2ccccc2)NC(=O)CC1c1ccco1 (centres undefined)	?	35µM	i	i	?	i
COc1ccccc1N(CC(=O)Nc1ccccc1C(F)(F)F)S(=O)(=O)c1cccs1	nt	nt	i	i	nt	nt
CC(C)NC(=S)N1CCC(Cc2ccccc2)CC1	i	i	i	i	i	i
O=C(c1ccccc1)N1N=C(c2ccco2)CC1c1cccs1 (centres undefined)	i[5.75 µM]	35.5µM	i	i	i	i
CCCOc1ccccc1C(=O)N1CCCCC1CCN1CCCCC1 (centres undefined)	nt	i	nt	nt	i	nt
CC(C)Nc1nc(-c2ccncc2)nc(-c2ccc(Cl)cc2)c1C#N	?	i	i	i	i	?
COC(=O)[C@H]1C[C@H]2[C@@H]3CC[C@H]4C[C@@H](OC)CC[C@]4(C)[C@H]3CC[C@]2(C)[C@@]2(CCCO2)O1	nt	nt	i	i	nt	nt

Screens: PubChem BioAssay, National Center for Advancing Translational Sciences (NCATS)
